Screening data from PubChem.
Mtb FBA inh: inhibitors of M. tuberculosis fructose-bisphosphate aldolase. purified M. tuberculosis FBA, fluorescence read-out. inhibition, % at 1 µM. 360,000 compounds, 2.3% hits; in the data active means inhibition above about 27%
Target sequence (P9WQA3 whole entry, looked up): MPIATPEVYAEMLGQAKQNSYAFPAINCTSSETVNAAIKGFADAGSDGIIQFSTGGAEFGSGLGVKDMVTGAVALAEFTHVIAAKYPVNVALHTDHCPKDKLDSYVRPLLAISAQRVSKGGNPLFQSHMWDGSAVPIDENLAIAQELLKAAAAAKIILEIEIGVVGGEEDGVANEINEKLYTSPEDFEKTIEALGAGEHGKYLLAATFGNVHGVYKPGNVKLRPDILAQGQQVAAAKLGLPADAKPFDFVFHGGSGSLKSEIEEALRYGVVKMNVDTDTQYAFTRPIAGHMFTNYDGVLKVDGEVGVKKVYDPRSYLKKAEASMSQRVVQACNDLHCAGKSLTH
PrPC TRFRET: inhibitors of human cell surface prion protein PrPC. TR-FRET read-out. P04156. inhibition, % at 13.8 µM. 370,000 compounds, 0.43% hits; in the data active means inhibition above about 24%
GDH-TPI counter: GDH-TPI coupled enzyme inhibition counter-screen | GDH-TPI coupled enzyme counterscreen, NADH absorbance | inhibition, % at 4.8 µM | 360,000 compounds, 1.2% hits | AID 588335; in the data active means inhibition above about 30%
SARS 3CLpro inh: SARS-CoV 3CLpro protease inhibition; inhibition, % at 6 µM; 290,000 compounds, 0.14% hits; recombinant SARS-CoV 3CLpro, quenched FRET peptide cleavage; AID 1706; P0C6X7; in the data active means inhibition above about 12%
Vc quorum ag: quorum light induction in luxS cqsA deficient V. cholerae; V. cholerae BH1578 lux reporter, luminescence, 6 h; 350,000 compounds, 0.16% hits; AID 588436; activation, % at 18.7 µM; in the data active means activation mostly above about 9.7%, no sharp cut-off
Each line names hits and unclear results; the compound was inactive in the other large screens. A selection: hits, their analogues and other compounds. The true share with any hit is near 3.9%.

CCCCc1cc(=O)oc2cc(O)ccc12	Mtb FBA inh active
O=C1c2cccc3cccc(c23)C(=O)N1CC1CCN(CC(O)COc2ccc3ccccc3c2)CC1 (stereo not drawn)	GDH-TPI counter 42.0 (no result: SARS 3CLpro inh)
CCN(C(=O)C1CCN(c2ncccn2)CC1)c1ccccc1	none (no result: Mtb FBA inh, GDH-TPI counter, SARS 3CLpro inh, Vc quorum ag)
C=C1c2cccc(C(F)(F)F)c2O[C@H](C(=O)OCC)[C@H]1OC	none (no result: SARS 3CLpro inh)
CCOC(=O)c1nn(-c2cccc(Cl)c2)c2nc(CC(C)C)c(C#N)c(=O)n12	none
C=Cc1cc(OC)c2c(c1)c(=O)oc1c2cc(OC)c2c(O)ccc(C3OC(C)C(O)C(C)(O)C3O)c21 (stereo not drawn)	PrPC TRFRET 31 (no result: SARS 3CLpro inh)
O=C(c1ccco1)N1CCN(c2ccc([N+](=O)[O-])cn2)CC1	GDH-TPI counter 30.7
Cc1nc2c(C)cccn2c(=O)c1NC(=O)c1ccc(Br)o1	GDH-TPI counter 33 (no result: SARS 3CLpro inh)
COc1ccc(CC(=O)Nc2nc(OCC(F)(F)F)cnc2-c2ccc(Cl)cc2Cl)cc1	none (no result: SARS 3CLpro inh)
Cc1ccc(S(=O)(=O)Nc2cc3c(cc2N2CCOCC2)n(C)c(=O)c(=O)n3C)cc1	GDH-TPI counter 32
CCCCC(=O)Nc1ccc(C(=O)NNC(=O)c2ccco2)cc1	none
CCCCCc1c(C)[nH]c2nc3ccccc3n2c1=O	none
Cc1nc2c(C)cccc2c2c1CCN2c1ccccc1F	Mtb FBA inh 113.3
CN(C)C(=O)COC(=O)c1ccccc1NC(=O)c1ccco1	none (no result: Vc quorum ag)
COc1ccccc1/C=C/C=N/NC(=O)CCn1cnc2ccccc21	GDH-TPI counter 33
CC(C)(C)OC(=O)N[C@@H](Cc1ccccc1)c1nnc(SCC(N)=O)o1	none
Cc1ccsc1/C=N/NC(=O)c1ccccn1	GDH-TPI counter 39
Cc1cn2c(N)c(/C=C3\C=Nc4ccccc43)c(=O)nc2s1	none
CC(C)(C)c1ccc(NC(=O)CSc2n[nH]c(=O)n2C2CC2)cc1	none (no result: SARS 3CLpro inh)
Cc1cc(=O)oc(C)c1C(=O)NCc1c(F)cc(F)cc1F	GDH-TPI counter 36
Cc1cc(/C=N/NC(=O)c2cccs2)c(C)n1-c1ccccc1	GDH-TPI counter 33
CCC[C@H]1CN(Cc2cccnc2)C(=O)[C@@H]1CC(=O)Nc1ccc(Br)cc1	none (no result: SARS 3CLpro inh)
CC(=O)c1cccc(NC(=O)Cc2cccs2)c1	none
COc1ccccc1N1CCN(N=Cc2ccccc2Br)CC1	none (no result: Mtb FBA inh, GDH-TPI counter, SARS 3CLpro inh, Vc quorum ag)
CC(=O)N1N=C(c2ccccc2)CC1c1cccs1 (stereo not drawn)	none
CC(C)Oc1ccc(OCCn2c(S(=O)(=O)O)nc3c(N)ncnc32)cc1	none
O=C(N[C@@H](Cc1cccnc1)C(=O)N1CCC[C@H]1C(=O)NCCc1ccccc1Cl)C1CC1	none (no result: Mtb FBA inh, GDH-TPI counter, SARS 3CLpro inh, Vc quorum ag)
Cn1cc(C(=O)C(=O)NC2CC2)c2ccccc21	none (no result: SARS 3CLpro inh)
CC1(C(=O)NS(=O)(=O)c2ccc(Cl)cc2)CCN1C(=O)C1(c2ccc(Cl)cc2)CCC1 (stereo not drawn)	none (no result: SARS 3CLpro inh)
COCCN(C(=O)COC(=O)CCc1c[nH]c2ccccc12)c1c(N)n(Cc2ccccc2)c(=O)[nH]c1=O	none (no result: SARS 3CLpro inh)
O=C(CSc1nc2ccccc2o1)N/N=C/c1ccc(O)c(O)c1	GDH-TPI counter 54
CC(C)c1ccc(OCC(=O)NCc2ccccc2)cc1	none
CC12CCC(C(=O)N(NC(=O)c3ccccc3Cl)C1=O)C2(C)C (stereo not drawn)	none
OCCN=c1cc(-c2ccccc2)oc2ccc(Cl)cc12	GDH-TPI counter 40 (no result: PrPC TRFRET)
O=C(Nc1ccc(F)cc1)c1cc(-c2ccncc2)nc2c(Cl)cccc12	none (no result: Vc quorum ag)
N#Cc1nc(-c2ccc(Cl)cc2)oc1NCC1CCCO1 (stereo not drawn)	Mtb FBA inh 154
OCCN1CCN(c2ncnc3c2ncn3[C@H]2CN(Cc3cccc(C(F)(F)F)c3)C[C@@H](CO)O2)CC1	none (no result: SARS 3CLpro inh)
CC(=O)NCCn1c(SCC(=O)NCCc2ccc(S(N)(=O)=O)cc2)nc2ccccc2c1=O	none
Cn1c(=O)c2[nH]c(N=NN3CCCCC3)nc2n(C)c1=O	GDH-TPI counter 54 (no result: SARS 3CLpro inh)
Cc1ccc(S(=O)(=O)c2n[nH]n3c2nc(=O)c2ccccc23)cc1	none
COc1ccc(CCN2C(=O)N[C@@H](C(C)C)C2=O)cc1	none
Cc1ccc2cc3cc(C(=O)NCCN4CCOCC4)oc3nc2c1	Mtb FBA inh 91, GDH-TPI counter 48
O=P(c1ccccc1)(c1ccccc1)c1cnc2ccccn12	none (no result: Mtb FBA inh, GDH-TPI counter, SARS 3CLpro inh, Vc quorum ag)
COc1cccc(C2Nc3ccccc3NC3=C2C(=O)CC(C)(C)C3)c1OC (stereo not drawn)	GDH-TPI counter 34.8
Cc1cc(/C=C(\C#N)C(=O)NCc2ccccc2)c(C)[nH]1	GDH-TPI counter 31 (no result: SARS 3CLpro inh)
COc1cc2ccc(=O)oc2cc1OCC(O)C(C)(C)O (stereo not drawn)	Mtb FBA inh 138 (no result: SARS 3CLpro inh)
COC(=O)Cc1cc(=O)[nH]c(Nc2nc3ccccc3o2)n1	GDH-TPI counter 37
N#Cc1ccccc1S(=O)(=O)N1CCNS(=O)(=O)c2ccccc21	none (no result: SARS 3CLpro inh)
CN1c2ccccc2C(O)=C(C(=S)Nc2ccccc2)S1(=O)=O	GDH-TPI counter 31.5
CCN(CC)S(=O)(=O)c1ccc(N/N=C(\C)c2cccnc2)nc1	GDH-TPI counter 35
O=C(Nc1ccccc1)c1ccc(-c2ccc(F)cc2)s1	none
COCCN(CCOC)Cc1c(O)ccc2c3c(c(=O)oc12)CCC3	Mtb FBA inh active
CCN(CC)CCCNC(=O)/C(=C\c1cccn1C)NC(=O)c1cccs1	GDH-TPI counter 34.7
COc1ccc(Cc2nc(-c3ccc(Cl)cc3)no2)cc1	none
COc1cc(/C=N/NC(=O)c2ccc(NS(=O)(=O)c3cccs3)cc2)cc(OC)c1O	GDH-TPI counter 39 (no result: SARS 3CLpro inh)
O=C(CN1CCCCC1)Nc1ccc(Br)cc1[N+](=O)[O-]	Vc quorum ag 48
Cc1cc(C)n2cc(CSCc3ccco3)nc2n1	none
CN(C)c1oc(-c2cccs2)nc1C#N	Mtb FBA inh active
COc1ccc(/C=N/NC(=O)c2cccnc2)c(C(=O)O)c1OC	GDH-TPI counter 32
O=Cc1cc(N=Nc2ccc(S(=O)(=O)O)cc2)ccc1O	none (no result: SARS 3CLpro inh)
CSCC[C@H](NC(=O)[C@H](Cc1ccccc1)n1c(=O)[nH]c2ccccc2c1=O)C(=O)N1CCC[C@H]1C(=O)O	none
O=C(Nc1nc2cc3c(cc2s1)OCO3)C1=COCCO1	GDH-TPI counter 42
Cc1cc(OC(C)C(=O)NCc2cccnc2)c2c(C)c(Cc3ccccc3)c(=O)oc2c1 (stereo not drawn)	none
Cc1ccc(CNS(=O)(=O)c2c(C)nc3scc(C)n3c2=O)cc1	none
Cc1ccc(C(=O)Nc2sc3c(c2C(=O)O)CCCC3)o1	GDH-TPI counter 36
Cc1ccc(S(=O)(=O)CCC(=O)OCc2cc(=O)oc3cc(C)ccc23)cc1	none (no result: SARS 3CLpro inh)
CC(/C=N/NC(=O)c1nnn(-c2nonc2N)c1C(C)C)=C\c1ccccc1	GDH-TPI counter 33
Cc1ccc2[nH]c3c(=O)n(CCN4CCNCC4)cnc3c2c1	none
CCc1ccc(NC(=S)NC(=O)CC(C)C)cc1	none
Cc1nc(NC(=O)c2cc3ccccc3o2)sc1C	GDH-TPI counter 31
